Key:
Test in all cases: log2 ratio of Biotin-Ahx-Ub-VS probe labelling (fragment/DMSO); higher = less target engagement (more negative = stronger competition), active = hit call of the paper (q ≤ 0.05, log2 ratio ≤ -1)
Conditions in all cases: compound concentration: 200 uM; treatment time: 3 h
USP34 = USP34 (UniProt Q70CQ2)
Method in brief: (§1)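 Labelled DUBs from HEK293T lysate were NeutrAvidin-enriched, digested with LysC and trypsin, and run by diaPASEF LC-MS/MS. Before that, each 495 µg sample in Tris/CHAPS/IGEPAL buffer with protease inhibitors was treated in triplicate with fragment at 200 µM or vehicle for 3 h, then with Biotin-Ahx-Ub-VS at 0.5 µM final for 1 h. Values are average log2 ratios of fragment over vehicle by unpaired t-test, based on global-median-normalised Spectronaut label-free quantities from proteins with ≥2 unique peptides.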

USP36 = biological target: T1, USP36 (UniProt Q9P275)
T1 sequence (whole entry): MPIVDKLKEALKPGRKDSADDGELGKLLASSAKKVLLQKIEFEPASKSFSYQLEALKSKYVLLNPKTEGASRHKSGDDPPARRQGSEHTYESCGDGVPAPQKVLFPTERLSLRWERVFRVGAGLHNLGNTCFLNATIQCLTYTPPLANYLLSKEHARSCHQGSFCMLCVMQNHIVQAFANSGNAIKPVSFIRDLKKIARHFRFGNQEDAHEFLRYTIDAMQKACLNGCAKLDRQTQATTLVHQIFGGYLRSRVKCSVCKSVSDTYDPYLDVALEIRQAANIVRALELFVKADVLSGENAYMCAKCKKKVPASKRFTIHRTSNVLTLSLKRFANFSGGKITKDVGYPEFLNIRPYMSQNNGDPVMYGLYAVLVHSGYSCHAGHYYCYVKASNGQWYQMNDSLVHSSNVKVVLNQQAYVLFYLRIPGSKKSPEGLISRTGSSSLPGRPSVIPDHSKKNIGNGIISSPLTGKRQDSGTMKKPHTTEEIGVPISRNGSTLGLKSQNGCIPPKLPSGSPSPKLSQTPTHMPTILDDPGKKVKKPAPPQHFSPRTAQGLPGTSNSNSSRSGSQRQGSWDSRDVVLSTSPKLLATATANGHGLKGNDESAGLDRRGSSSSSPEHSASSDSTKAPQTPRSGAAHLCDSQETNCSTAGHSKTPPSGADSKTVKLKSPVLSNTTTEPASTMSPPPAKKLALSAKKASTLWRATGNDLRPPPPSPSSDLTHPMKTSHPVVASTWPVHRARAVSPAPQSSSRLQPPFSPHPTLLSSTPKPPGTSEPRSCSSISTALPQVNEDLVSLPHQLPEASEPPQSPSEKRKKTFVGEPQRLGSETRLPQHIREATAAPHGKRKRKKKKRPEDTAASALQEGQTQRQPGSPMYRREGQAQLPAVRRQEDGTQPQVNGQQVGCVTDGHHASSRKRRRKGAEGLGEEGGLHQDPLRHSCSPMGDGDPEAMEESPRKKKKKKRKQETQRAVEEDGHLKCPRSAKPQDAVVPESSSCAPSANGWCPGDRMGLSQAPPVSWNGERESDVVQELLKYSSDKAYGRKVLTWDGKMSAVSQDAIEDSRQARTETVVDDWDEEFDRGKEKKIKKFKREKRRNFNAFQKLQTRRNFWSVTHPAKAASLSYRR
Method in brief: as §1

USP38 = biological target: T2, USP38 (UniProt Q8NB14)
T2 sequence (whole entry): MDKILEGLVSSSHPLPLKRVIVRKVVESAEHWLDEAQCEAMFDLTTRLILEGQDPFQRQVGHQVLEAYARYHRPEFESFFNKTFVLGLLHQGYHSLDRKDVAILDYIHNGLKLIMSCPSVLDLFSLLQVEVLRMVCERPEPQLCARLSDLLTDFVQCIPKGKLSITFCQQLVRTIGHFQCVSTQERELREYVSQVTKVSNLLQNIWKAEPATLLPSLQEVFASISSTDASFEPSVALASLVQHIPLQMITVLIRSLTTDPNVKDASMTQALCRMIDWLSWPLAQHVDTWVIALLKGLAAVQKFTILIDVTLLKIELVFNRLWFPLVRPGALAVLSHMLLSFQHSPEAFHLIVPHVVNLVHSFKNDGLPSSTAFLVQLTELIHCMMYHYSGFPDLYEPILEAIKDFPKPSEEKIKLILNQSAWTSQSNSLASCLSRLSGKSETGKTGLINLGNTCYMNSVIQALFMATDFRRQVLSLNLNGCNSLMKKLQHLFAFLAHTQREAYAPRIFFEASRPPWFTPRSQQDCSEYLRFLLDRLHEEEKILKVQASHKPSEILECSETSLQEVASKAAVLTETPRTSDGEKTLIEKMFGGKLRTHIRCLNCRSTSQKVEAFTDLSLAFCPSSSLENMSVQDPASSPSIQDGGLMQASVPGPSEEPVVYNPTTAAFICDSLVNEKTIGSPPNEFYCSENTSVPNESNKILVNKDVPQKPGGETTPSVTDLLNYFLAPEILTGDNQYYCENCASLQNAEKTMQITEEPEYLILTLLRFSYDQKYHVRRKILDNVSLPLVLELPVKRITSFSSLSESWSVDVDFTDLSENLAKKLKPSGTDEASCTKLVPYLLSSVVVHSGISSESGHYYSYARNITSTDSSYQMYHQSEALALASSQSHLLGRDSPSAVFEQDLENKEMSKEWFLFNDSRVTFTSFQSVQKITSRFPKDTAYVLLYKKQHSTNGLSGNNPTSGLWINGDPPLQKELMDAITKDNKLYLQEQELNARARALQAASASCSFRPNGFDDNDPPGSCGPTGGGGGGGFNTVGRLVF
Method in brief: as §1

USP39 = biological target: T3, USP39 (UniProt Q53GS9)
T3 sequence (whole entry): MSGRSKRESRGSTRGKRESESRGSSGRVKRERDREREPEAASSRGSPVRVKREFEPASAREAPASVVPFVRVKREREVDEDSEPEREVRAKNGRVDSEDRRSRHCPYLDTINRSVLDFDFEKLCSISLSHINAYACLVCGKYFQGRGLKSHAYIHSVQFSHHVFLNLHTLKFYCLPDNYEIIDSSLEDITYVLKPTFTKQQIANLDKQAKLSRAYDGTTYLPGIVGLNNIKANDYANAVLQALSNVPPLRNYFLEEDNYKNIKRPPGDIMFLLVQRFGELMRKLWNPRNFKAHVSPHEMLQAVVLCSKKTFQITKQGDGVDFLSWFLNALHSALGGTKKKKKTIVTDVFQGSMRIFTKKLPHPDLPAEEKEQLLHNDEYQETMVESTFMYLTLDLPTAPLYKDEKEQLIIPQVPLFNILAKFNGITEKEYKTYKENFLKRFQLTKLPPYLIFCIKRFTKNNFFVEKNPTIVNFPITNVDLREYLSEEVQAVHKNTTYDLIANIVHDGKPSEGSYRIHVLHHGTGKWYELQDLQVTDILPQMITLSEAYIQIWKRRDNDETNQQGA
Method in brief: as §1

USP4 = biological target: T4, USP4 (UniProt Q13107)
T4 sequence (whole entry): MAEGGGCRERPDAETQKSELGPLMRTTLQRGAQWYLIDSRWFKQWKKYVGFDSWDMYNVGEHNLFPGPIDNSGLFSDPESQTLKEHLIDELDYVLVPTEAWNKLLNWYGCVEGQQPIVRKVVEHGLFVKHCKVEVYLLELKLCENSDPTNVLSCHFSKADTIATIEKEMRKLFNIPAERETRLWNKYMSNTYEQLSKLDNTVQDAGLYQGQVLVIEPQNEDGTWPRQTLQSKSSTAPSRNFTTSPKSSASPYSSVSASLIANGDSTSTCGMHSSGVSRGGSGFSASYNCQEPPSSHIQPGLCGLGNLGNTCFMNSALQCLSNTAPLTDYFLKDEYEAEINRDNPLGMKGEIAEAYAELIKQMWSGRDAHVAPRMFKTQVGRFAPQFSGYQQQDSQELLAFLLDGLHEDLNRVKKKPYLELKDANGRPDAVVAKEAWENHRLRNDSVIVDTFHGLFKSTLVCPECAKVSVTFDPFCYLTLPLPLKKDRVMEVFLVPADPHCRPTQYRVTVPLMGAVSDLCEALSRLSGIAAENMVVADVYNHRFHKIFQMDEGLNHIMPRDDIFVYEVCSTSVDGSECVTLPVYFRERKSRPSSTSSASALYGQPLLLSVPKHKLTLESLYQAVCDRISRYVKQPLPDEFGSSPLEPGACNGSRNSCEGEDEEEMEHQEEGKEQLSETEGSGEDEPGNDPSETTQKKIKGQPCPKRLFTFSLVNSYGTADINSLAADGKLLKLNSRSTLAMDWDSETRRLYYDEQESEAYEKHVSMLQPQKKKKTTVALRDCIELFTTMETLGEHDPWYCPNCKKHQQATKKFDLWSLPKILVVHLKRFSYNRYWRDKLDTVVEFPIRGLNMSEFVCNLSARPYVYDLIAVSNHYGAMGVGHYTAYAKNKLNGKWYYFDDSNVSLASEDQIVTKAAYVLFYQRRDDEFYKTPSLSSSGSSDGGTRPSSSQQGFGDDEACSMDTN
Method in brief: as §1

Measured: log2 ratio of Biotin-Ahx-Ub-VS probe labelling

Chain of USP34 (Q70CQ2 whole entry, the tested form may be a part): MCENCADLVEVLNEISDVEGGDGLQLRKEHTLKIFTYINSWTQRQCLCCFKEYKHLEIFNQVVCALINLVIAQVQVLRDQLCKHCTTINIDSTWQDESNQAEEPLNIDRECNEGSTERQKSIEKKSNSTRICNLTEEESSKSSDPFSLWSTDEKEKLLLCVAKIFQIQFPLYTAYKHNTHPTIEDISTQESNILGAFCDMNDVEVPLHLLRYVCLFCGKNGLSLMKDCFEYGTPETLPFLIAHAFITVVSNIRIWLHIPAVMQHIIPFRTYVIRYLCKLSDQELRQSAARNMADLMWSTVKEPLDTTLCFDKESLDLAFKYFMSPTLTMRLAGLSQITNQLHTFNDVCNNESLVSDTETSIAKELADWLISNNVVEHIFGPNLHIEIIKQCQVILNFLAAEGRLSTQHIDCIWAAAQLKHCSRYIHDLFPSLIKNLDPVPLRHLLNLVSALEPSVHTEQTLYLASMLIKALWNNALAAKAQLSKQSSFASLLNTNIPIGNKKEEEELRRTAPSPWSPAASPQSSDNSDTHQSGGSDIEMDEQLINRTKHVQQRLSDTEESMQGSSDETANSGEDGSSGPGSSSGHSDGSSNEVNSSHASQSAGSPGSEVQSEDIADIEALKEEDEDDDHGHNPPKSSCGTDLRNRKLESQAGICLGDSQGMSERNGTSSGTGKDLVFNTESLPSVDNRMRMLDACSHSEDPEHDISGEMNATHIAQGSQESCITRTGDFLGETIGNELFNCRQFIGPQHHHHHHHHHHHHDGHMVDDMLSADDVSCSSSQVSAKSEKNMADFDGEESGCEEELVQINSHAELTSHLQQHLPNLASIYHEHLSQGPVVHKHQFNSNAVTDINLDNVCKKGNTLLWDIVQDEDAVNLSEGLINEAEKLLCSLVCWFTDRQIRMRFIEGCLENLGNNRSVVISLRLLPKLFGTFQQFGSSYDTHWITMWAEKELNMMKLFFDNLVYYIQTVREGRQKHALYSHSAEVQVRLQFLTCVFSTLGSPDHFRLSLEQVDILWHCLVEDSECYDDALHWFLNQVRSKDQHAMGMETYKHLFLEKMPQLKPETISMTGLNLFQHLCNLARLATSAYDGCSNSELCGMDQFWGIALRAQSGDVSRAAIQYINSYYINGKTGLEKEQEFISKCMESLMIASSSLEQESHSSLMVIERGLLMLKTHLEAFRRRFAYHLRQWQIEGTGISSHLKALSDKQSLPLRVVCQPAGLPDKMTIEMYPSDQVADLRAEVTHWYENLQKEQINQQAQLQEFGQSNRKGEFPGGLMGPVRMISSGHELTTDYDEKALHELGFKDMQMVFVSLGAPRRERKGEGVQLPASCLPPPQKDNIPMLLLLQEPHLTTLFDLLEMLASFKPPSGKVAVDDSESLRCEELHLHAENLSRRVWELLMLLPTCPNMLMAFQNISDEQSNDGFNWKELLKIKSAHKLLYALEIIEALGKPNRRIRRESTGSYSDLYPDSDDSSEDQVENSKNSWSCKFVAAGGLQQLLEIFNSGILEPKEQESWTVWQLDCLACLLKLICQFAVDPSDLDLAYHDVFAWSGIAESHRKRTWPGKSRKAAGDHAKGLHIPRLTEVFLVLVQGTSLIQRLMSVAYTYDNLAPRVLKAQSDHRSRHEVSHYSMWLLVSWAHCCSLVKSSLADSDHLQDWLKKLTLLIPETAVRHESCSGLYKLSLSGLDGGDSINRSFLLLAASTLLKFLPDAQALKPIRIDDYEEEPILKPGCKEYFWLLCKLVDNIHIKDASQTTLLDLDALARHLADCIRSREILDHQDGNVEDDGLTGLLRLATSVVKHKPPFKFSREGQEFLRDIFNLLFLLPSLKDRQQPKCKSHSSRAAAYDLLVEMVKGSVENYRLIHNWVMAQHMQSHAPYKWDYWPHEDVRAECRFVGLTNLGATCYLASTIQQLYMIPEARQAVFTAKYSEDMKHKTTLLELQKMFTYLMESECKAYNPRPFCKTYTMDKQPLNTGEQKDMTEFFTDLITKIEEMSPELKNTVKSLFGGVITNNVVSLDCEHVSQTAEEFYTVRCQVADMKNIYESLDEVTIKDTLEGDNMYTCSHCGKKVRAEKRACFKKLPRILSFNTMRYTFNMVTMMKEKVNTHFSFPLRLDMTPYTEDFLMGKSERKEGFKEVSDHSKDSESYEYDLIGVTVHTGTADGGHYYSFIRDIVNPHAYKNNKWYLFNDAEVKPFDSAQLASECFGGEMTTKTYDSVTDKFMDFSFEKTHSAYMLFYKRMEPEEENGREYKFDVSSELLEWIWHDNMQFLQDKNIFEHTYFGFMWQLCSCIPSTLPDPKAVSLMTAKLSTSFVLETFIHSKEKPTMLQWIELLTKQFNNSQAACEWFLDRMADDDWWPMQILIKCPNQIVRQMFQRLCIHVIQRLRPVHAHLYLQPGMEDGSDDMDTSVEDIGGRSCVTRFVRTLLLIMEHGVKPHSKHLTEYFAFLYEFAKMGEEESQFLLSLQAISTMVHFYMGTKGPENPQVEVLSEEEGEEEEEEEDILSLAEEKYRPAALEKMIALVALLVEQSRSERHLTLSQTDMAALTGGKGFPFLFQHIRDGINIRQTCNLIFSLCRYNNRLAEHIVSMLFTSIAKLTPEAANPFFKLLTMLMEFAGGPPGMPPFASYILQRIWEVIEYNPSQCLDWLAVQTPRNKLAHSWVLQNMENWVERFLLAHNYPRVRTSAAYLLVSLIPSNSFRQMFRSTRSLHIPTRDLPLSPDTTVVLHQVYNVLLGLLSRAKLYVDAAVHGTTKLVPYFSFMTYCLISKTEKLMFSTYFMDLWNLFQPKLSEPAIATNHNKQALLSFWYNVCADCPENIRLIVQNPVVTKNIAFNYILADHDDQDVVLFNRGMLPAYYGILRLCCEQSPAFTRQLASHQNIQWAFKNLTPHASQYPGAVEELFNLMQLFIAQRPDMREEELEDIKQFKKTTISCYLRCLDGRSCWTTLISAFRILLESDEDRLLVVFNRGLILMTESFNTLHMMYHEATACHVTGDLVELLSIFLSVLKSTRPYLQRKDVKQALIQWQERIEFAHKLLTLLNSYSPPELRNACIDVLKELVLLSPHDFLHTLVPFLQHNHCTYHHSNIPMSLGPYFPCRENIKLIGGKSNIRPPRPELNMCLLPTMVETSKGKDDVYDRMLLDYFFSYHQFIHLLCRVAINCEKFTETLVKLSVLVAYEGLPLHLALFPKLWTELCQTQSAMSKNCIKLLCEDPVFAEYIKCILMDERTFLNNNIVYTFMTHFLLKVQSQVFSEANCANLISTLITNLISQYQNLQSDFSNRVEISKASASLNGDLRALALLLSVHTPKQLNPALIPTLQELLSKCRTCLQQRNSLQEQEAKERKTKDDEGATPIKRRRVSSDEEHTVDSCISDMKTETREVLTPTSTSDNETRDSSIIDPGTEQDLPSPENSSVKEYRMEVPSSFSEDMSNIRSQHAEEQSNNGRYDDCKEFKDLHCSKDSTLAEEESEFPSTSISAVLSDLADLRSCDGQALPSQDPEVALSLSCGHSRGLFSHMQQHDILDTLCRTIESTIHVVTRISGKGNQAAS

CN(C)S(=O)(=O)c1ccccc1CNC(=O)CCl
inactive: USP34 0.137 | USP36 -0.00554 | USP38 0.218 | USP39 0.237 | USP4 -0.0523

From the supplement of paper PMC11732987, “Enantioselective OTUD7B fragment discovery through chemoproteomics screening and high-throughput optimisation” (Communications Chemistry, 2025)
